# Source: PubChem
# Pf growth 48h = inhibits P. falciparum growth in the first generation, 48 h. P. falciparum luciferase growth in erythrocytes, 48 h. Potency, µM (titrated, usually from 28.7 µM), without a hit: at the highest dose activity change, negative = inhibition, most hits filed as inhibitors. 310,000 compounds, 5.9% hits. AID 504832; note: potency is the fitted concentration of half-maximal effect; % is set by controls: 0 for no effect and ±100 for the full control effect
#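 Luciferase-expressing parasites in RBCs, 2% Hct / 0.1% parasitemia final; RPMI 1640 + 0.5% Albumax; 37 C, 5% CO2, one generation; luminescence read-out, lower signal = inhibition.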
# Shiga toxin inh = Shiga toxin inhibition; Vero cells, Shiga toxin protein synthesis inhibition reporter; inhibition, % at 38.7 µM; 290,000 compounds, 9.2% hits; in the data active = inhibition mostly above about 28%, no sharp cut-off; inactive = mostly below about 43%; note: 0% is about no effect
# HCMV antiviral = inhibitors of human cytomegalovirus | HFF cells, HCMV-luciferase reporter, 72 h; active compounds read low | activity change, negative = inhibition, % at 57.5 µM | 410,000 compounds, 4.5% hits | AID 1259415; in the data active = activity change below about -60%; inconclusive = no clear call, values can overlap the other calls; inactive = above about -39%; note: % is set by controls: 0 for no effect and ±100 for the full control effect
#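 Two compound doses tested in HFFs infected with HCMV-luciferase, MOI 1 PFU/cell, 72 h at 37C. Lysate luminescence read with OneGlo; data normalized against buffer-only and 10uM Salinomycin inhibitor controls.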
# Pf growth 96h = inhibits malaria parasite growth, 96 h. 320,000 compounds, 6.9% hits. P. falciparum luciferase reporter growth, 96 h. Potency, µM (highest dose often 28.7 µM), without a hit: at the highest dose activity change, negative = inhibition, actives largely listed as inhibitors; note: potency is the fitted concentration of half-maximal effect; % is set by controls: 0 for no effect and ±100 for the full control effect
#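 P. falciparum expressing integrated firefly luciferase, in erythrocytes at 2% hematocrit, 0.05% parasitemia, incubated with compounds 96 h at 37 C, 5% CO2. Growth inhibition read as loss of luminescence; two-generation exposure targets delayed-death apicoplast inhibitors.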
# CHX counter = counter-screen hit for Shiga toxin inhibitors, cycloheximide. cell reporter, cycloheximide protein synthesis inhibition counterscreen. max response, %. 300,000 compounds, 12% hits. AID 2314; in the data active = max response mostly above about 13%, no sharp cut-off; inactive = mostly below about 14%; note: read at 38.3 µM for the half of the compounds with a filed dose; 0% is about no effect
# * = called active by the depositor; ? = inconclusive; nt = no result shown; + = active, no number. In the library only some 20% were active in any assay of this set; here they are far more common. Unless noted, calls come from the whole dose curve; as a rule, active = well fitted inhibition curve with a large enough effect; inconclusive = small, poorly fitted or top-dose-only effect, or another doubt; inactive = no such curve, though single readings can be large or run the other way.
SMILES,Pf growth 48h,Shiga toxin inh,HCMV antiviral,Pf growth 96h,CHX counter
CCCCCn1c(CCNC(=O)c2cccc(C)c2)nc2ccccc21,nt,nt,-25,nt,nt
CC1CCN(S(=O)(=O)c2ccc3c(c2)oc(=O)n3CC(=O)NCc2ccc(F)cc2)CC1,nt,nt,-97*,nt,nt
COc1ccc(CN2CCNC(=O)C2CC(=O)NCCCn2cccn2)c(OC)c1 (centres undefined),80%,-6,-30,?,-3
Cn1cccc1C(=O)OCC(=O)NC(=O)NC1CCCCC1,31%,63,67,59%,41*
COC(=O)Nc1ccc(=O)n(Cc2c(Cl)cccc2Cl)c1,-4%,-11,-23,5%,-2
CN(CCOCCOc1ccc2ccccc2c1)Cc1ccccc1,nt,9,12,15µM*,8
COc1cc2c(cc1OC)C(c1ccc([N+](=O)[O-])cc1)NC(=O)C2 (centres undefined),14%,-9,70,?,-3
Cn1cc(CCC(=O)N2CCCC(C(=O)c3cccc4ccccc34)C2)cn1 (centres undefined),?,21,-14,-24%,36*
CCC(C)NC(=O)CCc1c(C)nc2c(c(C)nn2-c2ccccc2)c1C (centres undefined),?,-6,?,-16%,-3
CC1=C(c2ccc(C)c(C)c2)S(=O)(=O)N=C1N1CCC(C(=O)NCc2ccc(C)o2)CC1,nt,nt,0,nt,nt
COC(=O)[C@@]12C[C@@H](CC(=O)NCC34CC5CC(CC(C5)C3)C4)C(=O)N(Cc3cccc4ccccc34)C1=CCC(C)(C)C2,nt,nt,57,nt,nt
CCCC(=O)c1ccc(N2CCN(C(=O)OCC)CC2)c(F)c1,5%,54,59,9.3µM*,23
O=C(COc1ccc2cc(Br)ccc2c1)N1CCOCC1,nt,nt,-12,nt,nt
C/C(=N\NC(=O)CNC(=O)c1ccco1)c1ccc(Br)cc1,38%,3,?,21%,-2
COc1ccccc1-c1nnc(SC(C)C(=O)Nc2ccc(C(N)=O)cc2)o1 (centres undefined),6%,nt,15,-6%,nt
S=c1nc2ccccc2c2nc(-c3ccccc3Br)[nH]n12,2.9µM*,1,-5,2.3µM*,1
COc1ccc(S(=O)(=O)n2ccc(-c3cnc(-c4ccccc4)s3)n2)cc1,?,37,62,?,17*
CC(=O)CCc1ccc(OCCCCn2cncn2)cc1,30%,51*,-16,47%,20*
Cc1ccc(N(CCCCN2C(=O)c3ccccc3C2=O)C(=O)c2cccs2)cc1,-29%,-10,-83*,?,-4
COc1ccccc1CNC(=O)C(CC(C)C)NS(=O)(=O)c1ccc2c(c1)oc(=O)n2C (centres undefined),nt,-10,-14,-33%,-5
CCc1ccc(N(CC)C(=O)c2ccc3c(Cl)c4c(nc3c2)CCC4)cc1,?,-14,-22,-21%,-4
CCSc1nnc(NC(=O)c2ccc3ccccc3n2)s1,30%,120*,57,-92%,26*
CCC(C)Sc1nnc(NS(=O)(=O)Cc2ccccc2)s1 (centres undefined),-13%,22,8,?,15*
CCCn1c(=N)c(C(=O)NCc2ccc3c(c2)OCO3)cc2c(=O)n3cccc(C)c3nc21,1µM*,-5,30,8%,-3
CNC(=O)C1CC(=O)N(CCc2ccc(C)cc2)C1 (centres undefined),33%,8,-69*,16%,1
SMILES,Pf growth 48h,Shiga toxin inh,HCMV antiviral,Pf growth 96h,CHX counter
CN(C)c1ccc(P(=O)(OC2CCCCC2)C(Nc2ccccc2)c2cccnc2)cc1 (centres undefined),9.3µM*,7,-34,2.9µM*,2
COc1ccc2c(c1)[nH]c1c(=O)n(/N=C/C3C(C)C=C(C)CC3C)c(=O)[nH]c12 (centres undefined),10%,-6,-24,-28%,-5
CCOC(=O)Nc1ccc2c(CN3CCN(S(=O)(=O)c4ccccc4F)CC3)cc(=O)oc2c1,9.3µM*,nt,?,10µM*,nt
COc1ccc(N(C)C(=O)c2cc3c(s2)-c2ccccc2OC3)cc1,nt,nt,-5,nt,nt
O=C(Nc1ccccc1C(=O)N1CCCCC1)c1cccs1,17%,-9,108,6.6µM*,-1
CCC(C)CC(C)CC(C)C(=O)/C=C(/O)C(C)CC(C)C/C=C/C(C)C(O)C(C)C(O)CC1CCC(C)(C)O1 (centres undefined),nt,-12,nt,nt,-14
COc1cccc(N2CCN(S(=O)(=O)c3ccc4c(c3)oc(=O)n4C)CC2)c1,6%,15,-12,?,17*
